# Screening results: PubChem BioAssay, The Scripps Research Institute Molecular Screening Center
# GPR151 activ: activates the human receptor GPR151; Q8TDV0; PathHunter beta-arrestin GPR151 cells, luminescence; activation, % at 11.2 µM; 650,000 compounds, 1% hits; in the data active = activation above about 4.9%;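 note: 0% = median of compound wells and 100% = cells with positive control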
# Target sequence (Q8TDV0 whole entry, looked up): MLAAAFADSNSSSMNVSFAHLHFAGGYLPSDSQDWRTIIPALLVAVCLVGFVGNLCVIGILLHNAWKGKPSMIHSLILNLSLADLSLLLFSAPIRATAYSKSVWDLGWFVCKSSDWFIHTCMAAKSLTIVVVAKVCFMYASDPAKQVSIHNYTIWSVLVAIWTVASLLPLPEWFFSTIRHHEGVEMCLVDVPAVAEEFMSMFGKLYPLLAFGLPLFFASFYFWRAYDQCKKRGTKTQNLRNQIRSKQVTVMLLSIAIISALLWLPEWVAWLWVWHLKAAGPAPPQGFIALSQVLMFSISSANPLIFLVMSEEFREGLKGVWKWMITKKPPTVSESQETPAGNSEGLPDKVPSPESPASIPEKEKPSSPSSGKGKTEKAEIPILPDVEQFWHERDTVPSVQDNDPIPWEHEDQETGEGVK
# TEAD-YAP inh: TEAD-YAP interaction inhibition | AID 1259422 | 640,000 compounds, 1.4% hits | inhibition, % at 9.12 µM | HEK-TIYL cells, TEAD-Gal4/YAP UAS-luciferase luminescence; in the data active = inhibition above about 32%;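 note: 0% = median of test compound wells and 100% = reference inhibitor wells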
# MITF inh: blocks human microphthalmia-associated transcription factor; O75030; AlphaScreen MITF homodimerization, bead proximity signal; inhibition, % at 2.6 µM; 650,000 compounds, 0.91% hits; AID 1259374; in the data active = inhibition above about 50%;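 note: 0% = vehicle wells with protein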
# FBW7 act: activators of human E3 ligase FBW7 | AlphaScreen FBW7–phospho-cyclin E peptide binding, activator screen | Q969H0 | 650,000 compounds, 0.13% hits | normalized activity (activation), % at 26.1 µM; in the data active = normalized activity above about 1.9%;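 note: purified mutant Fbw7 with reduced substrate affinity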
# GPR151 confirm: human GPR151 activation, confirmation screen; shares compounds with GPR151 activ; GPR151 PathHunter beta-arrestin cells, luminescence, 90 min; % of EA-reagent control over plate median; activation, % at 11.2 µM; 6,700 tested, under 10 active; AID 1508609;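 active = mean percent activation across replicates above the confirmation screen cutoff of 4.91%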
# GPR119 counter: counter-screen for GPR151 activators: effect on human GPR119; AID 1508611; shares compounds with GPR151 activ; activation, % at 11.2 µM; GPR119 PathHunter beta-arrestin cells, luminescence, 90 min; 0 = compound-well median, 100 = enzyme-acceptor control; 6,700 compounds, 0.3% hits;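 active = mean percent activation in the counterscreen above 29.09%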;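 note: counterscreen on off-target GPR119 to flag nonselective hits from the GPR151 activator screen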
# * hit, by the source's call; . = no result shown. Rows were chosen to be rich in hits. Some 3.5% of all compounds tested hit in one or more screens of this group.
SMILES,GPR151 activ,TEAD-YAP inh,MITF inh,FBW7 act,GPR151 confirm,GPR119 counter
O=S(=O)(O)c1nnc2n(Cc3ccccc3)c3ccccc3n12,-2,8,18,0,.,.
COCCn1c(C)cc(C2=NNC(=Nc3ccccc3)SC2)c1C,11*,57*,-4,0,1,2
CC(C)(C)C1=NN(CCC(=O)O)C(=O)c2cc3ccccc3n2C1,7.7*,0,-2,0,0,10
COc1ccccc1-c1cnc2ccc(NCc3ccc(S(N)(=O)=O)cc3)nn12,9.4*,3,-11,0,0,9
Cc1oc(-c2ccccc2F)nc1CS(=O)(=O)CC(=O)NC1CCCC(C)C1C (centres undefined),-1,-4,7,0,.,.
CC(O)CC(=O)NNC(=S)Nc1ccc(Cl)c(Cl)c1 (centres undefined),0,3,-1,0,.,.
NC(=O)c1ccccc1N=Cc1ccc(Br)s1,3,8,14,0,.,.
CCOc1ccccc1N1CCN(Cc2cccc(OC)c2O)CC1,0,8,17,0,.,.
CCOC(=O)c1ccc(Cn2c3ccccc3c3nn4cc(-c5cc(C(C)(C)C)cc6c5CCC6(C)C)nc4nc32)o1,1,-9,5,0,.,.
Cc1csc(CN(C)C(=O)CC2C(=O)NCCN2CC2CCCCC2)n1 (centres undefined),5.3*,8,9,0,-1,-2
COc1ccc(-n2nc3c(c2NC(=O)c2ccc(C)cc2)CS(=O)(=O)C3)cc1,5.4*,6,-2,0,1,4
CC1CCCCC12NC(=O)N(Cc1cc([N+](=O)[O-])cc3c1OCOC3)C2=O (centres undefined),2,6,4,0,.,.
CC(=O)N1CN(Cc2ccccc2)Cc2c1sc1c2CCCC1,5.5*,-8,1,0,0,-3
Cc1cc(CN2CCCC(CNC(=O)c3ccc(-c4ccccc4)cc3)C2)n[nH]1 (centres undefined),0,-2,3,0,.,.
COc1ccccc1OCCN1CCCCC1,-1,10,27,0,.,.
COc1ccc(OC)c(C2CC(=O)N3CN(c4ccccc4)CSC3=C2C#N)c1 (centres undefined),5.7*,2,16,0,0,0
COc1cc(/C=C(\C#N)C(N)=S)ccc1O,0,9,9,0,.,.
COC(=O)c1cccn2cc(-c3ccc(F)cc3)nc12,4.9*,-10,1,0,-1,-6
O=C(Nc1ccc(F)cc1)C1CCN(S(=O)(=O)c2ccc(Cl)cc2)CC1,-2,-3,-1,0,.,.
CCCCNCCCOc1cc(C)ccc1C,5.0*,4,2,0,0,1
O=C(NCCO)C1CCN(c2ccc(Cl)nn2)CC1,-2,-5,14,0,.,.
CCOCCCNC(=O)c1ccc2nc(-c3ccco3)c(-c3ccco3)nc2c1,-2,12,20,-1,.,.
Cc1cccc(CN2CCN(Cc3nc(-c4ccc(F)cc4)cs3)CC2CCO)n1 (centres undefined),10*,1,-9,0,1,5
Cc1ccc(S(=O)(=O)N(CC(=O)N2CCOCC2)CC(=O)N2CCOCC2)cc1,6.6*,-9,-14,0,2,-1
O=C(N=Nc1c(O)n(CO)c2ccccc12)c1ccncc1,4.9*,-8,6,0,0,9
SMILES,GPR151 activ,TEAD-YAP inh,MITF inh,FBW7 act,GPR151 confirm,GPR119 counter
Cc1cc(C)c2c(n1)nn1c(NC3CC3)cc(C)nc21,2,16,-7,0,.,.
COc1ccc(Cl)cc1NC(=S)N(Cc1cccc(Br)c1)CC1CCC(C(=O)O)CC1 (centres undefined),15*,6,-13,0,-1,6
C[C@H]1NC(=O)[C@@H]2C[C@H](NCc3cccc4cccnc34)CN2C1=O,8.6*,4,12,0,0,11
Cc1cc(C(=O)NNC(=O)Nc2cccc(C(F)(F)F)c2)ccc1[N+](=O)[O-],-4,8,-6,0,.,.
COc1cc([N+](=O)[O-])ccc1NC(=O)N1CC(C)OC(C)C1 (centres undefined),7.0*,5,-20,0,0,1
Cc1nn(C)c(C)c1-c1nc(C(=O)NC2CCN(Cc3ccccc3)CC2)cs1,8.7*,-16,8,0,0,-7
CC(C)OC(=O)CN1CCN(S(=O)(=O)c2ccc(Br)cc2)CC1,-2,-7,19,0,.,.
